# Experimental data as given in PubChem BioAssay (NCATS).
# Values joined by “and” are separate entries in the source; they are usually repeats but may differ in a detail not shown here. Equal values may be shown once. Inconclusive results are not listed. Active and inactive are the calls of the source. Unless noted, calls follow the shape of the dose curve; as a rule, active = well fitted curve in the direction sought with a large enough effect; inconclusive = small, poorly fitted or top-dose-only effect, or another doubt; inactive = no such curve, though single readings can be large; an effect the other way counts as inactive or inconclusive.
# Experiments:
# [1] = biological target: Vitamin D3 receptor (Homo sapiens) (UniProt P11473); assay: qHTS assay for small molecule antagonists of vitamin D receptor signaling (AID 588541; calls by dose curve;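 also: receptor activated by calcitriol during compound treatment; series mostly up to about 77 µM; % is scaled to controls: 0 for no effect and ±100 for the full control effect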)
# Vitamin D3 receptor (Homo sapiens), sequence (P11473 whole entry, looked up): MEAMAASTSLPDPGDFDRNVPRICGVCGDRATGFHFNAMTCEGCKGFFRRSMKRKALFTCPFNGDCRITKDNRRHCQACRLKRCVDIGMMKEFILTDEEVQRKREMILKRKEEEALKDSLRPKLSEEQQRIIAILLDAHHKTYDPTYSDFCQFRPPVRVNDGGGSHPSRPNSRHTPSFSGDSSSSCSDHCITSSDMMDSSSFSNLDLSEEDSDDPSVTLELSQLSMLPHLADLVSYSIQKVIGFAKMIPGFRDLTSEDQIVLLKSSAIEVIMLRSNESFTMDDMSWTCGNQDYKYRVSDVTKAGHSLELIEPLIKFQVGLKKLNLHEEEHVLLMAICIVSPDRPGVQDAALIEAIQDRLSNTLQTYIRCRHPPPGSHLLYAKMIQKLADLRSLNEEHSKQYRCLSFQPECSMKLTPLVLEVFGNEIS
# Outline: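 Antagonist-mode beta-lactamase reporter assay: HEK293T VDR-UAS-bla cells were exposed to titrated compound alongside 1-alpha,25-dihydroxyvitamin D3 at 3 nM final for 16 h. Values were normalized to the 50 nM agonist control and DMSO basal, with IC50 and efficacy from Hill equation fits.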
# [2] = qHTS assay for small molecule agonists of retinoid X receptor alpha signaling (AID 588544); settings: HEK293T RXRa-UAS-bla, beta-lactamase reporter, 18 h; 530 nm emission
# [3] = qHTS assay for small molecule antagonists of retinoid X receptor alpha signaling (AID 588546; active = well fitted inhibition curve with a large enough effect in the signal ratio, with a control signal flat, not every such curve was filed as active; the % refers to the signal ratio;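 also: cells stimulated with 9-cis-retinoic acid as agonist; % is scaled to controls: 0 for no effect and ±100 for the full control effect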); settings: HEK293T RXRa-UAS-bla, beta-lactamase ratio, antagonist mode; measured here: W530 green channel, cytotoxicity proxy
# Outline: (§1)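 Beta-lactamase reporter inhibition, read as CCF4 fluorescence ratio (ex 405, em 460/530 nm) after 2 h at RT. HEK293T UAS-bla cells, 2500/well, were stimulated with 9-cis-RA at 500 or 100 nM final alongside test compound for 18 h at 37 C.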
# [4] = biological target: Retinoic acid receptor RXR-alpha (Homo sapiens) (UniProt P19793); assay: as above; settings: HEK293T RXRa-UAS-bla, beta-lactamase ratio, antagonist mode
# Retinoic acid receptor RXR-alpha (Homo sapiens), sequence (P19793 whole entry, looked up): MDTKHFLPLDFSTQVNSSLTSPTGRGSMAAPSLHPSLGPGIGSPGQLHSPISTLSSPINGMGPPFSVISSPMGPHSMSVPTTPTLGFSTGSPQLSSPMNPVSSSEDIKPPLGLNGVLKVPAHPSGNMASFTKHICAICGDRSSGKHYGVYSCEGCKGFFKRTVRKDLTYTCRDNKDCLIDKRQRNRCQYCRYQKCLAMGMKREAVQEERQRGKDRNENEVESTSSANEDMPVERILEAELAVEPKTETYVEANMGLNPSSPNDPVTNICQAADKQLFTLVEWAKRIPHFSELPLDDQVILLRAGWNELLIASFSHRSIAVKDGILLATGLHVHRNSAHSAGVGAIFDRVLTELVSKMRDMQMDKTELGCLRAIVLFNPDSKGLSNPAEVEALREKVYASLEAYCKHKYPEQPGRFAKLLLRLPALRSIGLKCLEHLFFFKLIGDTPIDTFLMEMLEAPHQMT
# Outline: as §1
# [5] = qHTS assay for small molecule activators of the p53 signaling pathway (AID 651743; active = well fitted activation curve with a large enough effect in the signal ratio, not every such curve was filed as active; the % refers to the signal ratio; also: series mostly up to about 92 µM; % of control where 0% means no effect); settings: HCT-116 p53RE-bla, beta-lactamase FRET ratio, 16 h; activation: stronger effect = higher value
# Outline: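 After 16 hours compound treatment at 37 C, HCT-116 cells stably expressing p53RE-driven beta-lactamase were loaded with LiveBLAzer B/G FRET substrate for 2 hours at room temperature. Fluorescence intensity served as the p53 activation read-out.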
# [6] = qHTS assay for environmental chemicals that activate the Aryl hydrocarbon Receptor (AhR) signaling pathway (AID 651777); settings: 1A2-DRE human hepatoma cells, luciferase, 24 h; activation: stronger effect = higher value; also: % of control where 0% means no effect; nearly all actives have a fitted effect of over 15% in size
# Outline: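 AhR activation is scored as a rise in luciferase from a stable DRE–CYP1A2 promoter construct in human hepatoma cells. Treatment lasts 24 hr at 37 C; detection uses One-Glo after 30 min at room temperature.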
# [7] = biological target: Peroxisome proliferator-activated receptor alpha (Homo sapiens) (UniProt Q07869); assay: qHTS assay for small molecule agonists of the peroxisome proliferator-activated receptor alpha (PPARalpha) signaling pathway (AID 651778); settings: PathHunter PPARalpha complementation, chemiluminescence, 6 h; stronger effect = higher value; also: % of control where 0% means no effect
# Peroxisome proliferator-activated receptor alpha (Homo sapiens), sequence (Q07869 whole entry, looked up): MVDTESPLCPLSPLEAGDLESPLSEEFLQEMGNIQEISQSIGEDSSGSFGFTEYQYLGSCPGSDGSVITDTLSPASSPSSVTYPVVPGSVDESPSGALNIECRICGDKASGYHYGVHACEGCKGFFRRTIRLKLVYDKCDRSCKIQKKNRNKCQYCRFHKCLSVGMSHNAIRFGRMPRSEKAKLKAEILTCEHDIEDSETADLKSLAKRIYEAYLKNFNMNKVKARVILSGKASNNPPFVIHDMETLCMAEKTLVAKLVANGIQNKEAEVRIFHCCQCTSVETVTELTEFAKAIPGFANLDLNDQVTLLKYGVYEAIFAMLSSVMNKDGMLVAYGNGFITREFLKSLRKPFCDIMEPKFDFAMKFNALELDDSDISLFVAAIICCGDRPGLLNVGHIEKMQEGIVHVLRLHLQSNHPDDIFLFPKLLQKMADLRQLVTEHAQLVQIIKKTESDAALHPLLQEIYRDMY
# Outline: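 Chemiluminescence from complemented enzyme reported PPARalpha activation in cells after 6 hr of compound treatment at 37 C. The detection reagent was incubated for 60 min at room temperature, and compounds were scored as agonists.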
# [8] = qHTS assay for small molecule agonists of the antioxidant response element (ARE) signaling pathway measured by Nrf2-dependant transcriptional activity (AID 720636; active = well fitted curve in the direction sought with a large enough effect in the repeat runs; an effect the other way counts as inactive or inconclusive;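 also: HepG2 cells with an ARE-driven luciferase reporter; % of control where 0% means no effect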)
# Outline: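 First, ARE-luc HepG2 cells attached for 6 hr at 37 C in 1% dialyzed FBS medium. Next, compound or DMSO was added and incubated 16 hr. Finally, ONE-Glo reagent was added and luminescence measured after 30 min.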
# [9] = qHTS assay for small molecule agonists of the antioxidant response element (ARE) signaling pathway measured by Nrf2-dependant transcriptional activity - cell viability counter screen (AID 720653; active = well fitted curve in the direction sought with a large enough effect in the repeat runs; an effect the other way counts as inactive or inconclusive; also: % is scaled to controls: 0 for no effect and ±100 for the full control effect); settings: ARE-bla HepG2 viability, CellTiter-Glo ATP luminescence, 16 h; stronger effect = lower value
# Outline: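 Cytotoxicity counter screen: intracellular ATP quantified by CellTiter-Glo luminescence in the same ARE-bla HepG2 plates, after 16 h compound exposure and a 2 h beta-lactamase substrate step.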
# [10] = qHTS assay for cell viability of HEK293 cells (AID 743288); settings: ATP luminescence (CellTiter-Glo), 18 h; max response: stronger effect = lower value; also: % is scaled to controls: 0 for no effect and ±100 for the full control effect; nearly all actives have a fitted effect of over 50% in size
# Outline: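 Readout is luciferase-coupled ATP content (CellTiter-Glo luminescence, 30 min room temperature) as a measure of metabolically competent cells. Parental HEK293 cells were plated 5 h or more before compound addition, then treated 18 h at 37 C.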
# [11] = qHTS assay for cell viability of the p53RE-bla HCT-116 cell line (AID 743292); also: % is scaled to controls: 0 for no effect and ±100 for the full control effect; nearly all actives have a fitted effect of over 55% in size
# Outline: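 Quantitative high-throughput format: compounds in DMSO were pinned onto p53RE-bla HCT-116 cells (4,000/well) and incubated 16 h at 37 C. Total intracellular ATP, read by CellTiter-Glo luminescence, reflects viable cell number.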
# [12] = biological target: Nuclear receptor subfamily 1 group I member 2 (Rattus norvegicus) (UniProt Q9R1A7); assay: qHTS assay for small molecule activators of the rat pregnane X receptor (rPXR) signaling pathway (AID 651751; call rule not given here; also: 0% is about no effect); settings: rPXR reporter cells, luciferase (One-Glo), 24 h
# Nuclear receptor subfamily 1 group I member 2 (Rattus norvegicus), sequence (Q9R1A7 whole entry, looked up): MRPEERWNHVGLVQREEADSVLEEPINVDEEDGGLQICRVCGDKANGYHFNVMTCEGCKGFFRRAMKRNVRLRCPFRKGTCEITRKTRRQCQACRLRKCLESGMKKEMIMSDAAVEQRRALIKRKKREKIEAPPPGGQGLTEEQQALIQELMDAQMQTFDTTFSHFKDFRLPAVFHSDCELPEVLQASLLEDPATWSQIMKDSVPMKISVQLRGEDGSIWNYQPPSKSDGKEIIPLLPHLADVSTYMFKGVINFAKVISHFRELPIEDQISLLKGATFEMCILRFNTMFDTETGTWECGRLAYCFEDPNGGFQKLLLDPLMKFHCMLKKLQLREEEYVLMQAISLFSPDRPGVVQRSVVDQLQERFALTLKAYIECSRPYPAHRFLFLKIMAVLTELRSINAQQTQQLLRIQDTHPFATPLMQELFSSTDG
# [13] = qHTS assay for small molecule antagonists of peroxisome proliferator-activated receptor delta signaling (AID 588535); settings: HEK293T PPARd-UAS-bla, beta-lactamase FRET ratio, 18 h; 460 nm channel;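 also: cells co-treated with a PPAR-delta agonist as stimulator during compound exposure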
# Outline: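 Titrations were run on PPAR-delta-UAS-bla HEK293T cells in charcoal/dextran-stripped serum, incubated 18 h at 37 C. CCF4 fluorescence (460/530 nm) after 2 h RT; Hill equation yields IC50 and maximal response.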
# [14] = biological target: Vitamin D3 receptor (Homo sapiens) (UniProt P11473); assay: qHTS assay for small molecule agonists of vitamin D receptor signaling (AID 588543; calls by dose curve;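 also: 0% = DMSO basal and 100% = reference agonist control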)
# Outline: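 Agonist-mode beta-lactamase reporter: HEK293T VDR-UAS-bla cells in charcoal-stripped 2% FBS, compound series 16 h 37 C, CCF4 2 h RT. EC50 from Hill fit, scaled against DMSO and 50 nM calcitriol control.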
# [15] = biological target: Thyroid hormone receptor beta (Homo sapiens) (UniProt P10828); assay: qHTS assay for small molecule antagonists of thyroid hormone receptor beta signaling (AID 588547; active = well fitted inhibition curve with a large enough effect in the signal ratio, with a control signal flat, not every such curve was filed as active; the % refers to the signal ratio;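 also: cells stimulated with 0.4 nM T3 agonist during compound exposure; series mostly up to about 77 µM; % is scaled to controls: 0 for no effect and ±100 for the full control effect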); settings: TR-UAS-bla HEK293, beta-lactamase ratio, antagonist mode, 18 h
# Thyroid hormone receptor beta (Homo sapiens), sequence (P10828 whole entry, looked up): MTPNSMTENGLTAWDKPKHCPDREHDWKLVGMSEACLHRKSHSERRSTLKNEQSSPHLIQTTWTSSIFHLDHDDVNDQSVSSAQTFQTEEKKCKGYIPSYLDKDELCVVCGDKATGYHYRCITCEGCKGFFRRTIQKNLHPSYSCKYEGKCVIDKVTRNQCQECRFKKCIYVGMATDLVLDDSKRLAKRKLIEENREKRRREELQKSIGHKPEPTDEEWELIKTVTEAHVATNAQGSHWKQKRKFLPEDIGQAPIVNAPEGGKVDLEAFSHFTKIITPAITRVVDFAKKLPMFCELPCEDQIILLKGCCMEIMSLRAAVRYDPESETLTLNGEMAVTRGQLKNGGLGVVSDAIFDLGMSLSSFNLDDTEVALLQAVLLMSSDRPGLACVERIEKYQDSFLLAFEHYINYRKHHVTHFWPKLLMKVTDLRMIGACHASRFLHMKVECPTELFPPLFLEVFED
# Outline: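 Inhibition of T3-driven (0.4nM final) beta-lactamase reporter activity was measured over 0.59 nM to 92 uM compound after 18 h at 37 C. The cells were GripTite HEK293 TR-UAS-bla in charcoal/dextran-stripped serum, with CCF4 ratio read-out and IC50 from Hill fits.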
# [16] = biological target: DNA dC->dU-editing enzyme APOBEC-3G (Homo sapiens) (UniProt Q9HC16); assay: qHTS for inhibitors of Vif-A3G interactions: Validation (AID 588379); also: 0% is about no effect
# DNA dC->dU-editing enzyme APOBEC-3G (Homo sapiens), sequence (Q9HC16 whole entry, looked up): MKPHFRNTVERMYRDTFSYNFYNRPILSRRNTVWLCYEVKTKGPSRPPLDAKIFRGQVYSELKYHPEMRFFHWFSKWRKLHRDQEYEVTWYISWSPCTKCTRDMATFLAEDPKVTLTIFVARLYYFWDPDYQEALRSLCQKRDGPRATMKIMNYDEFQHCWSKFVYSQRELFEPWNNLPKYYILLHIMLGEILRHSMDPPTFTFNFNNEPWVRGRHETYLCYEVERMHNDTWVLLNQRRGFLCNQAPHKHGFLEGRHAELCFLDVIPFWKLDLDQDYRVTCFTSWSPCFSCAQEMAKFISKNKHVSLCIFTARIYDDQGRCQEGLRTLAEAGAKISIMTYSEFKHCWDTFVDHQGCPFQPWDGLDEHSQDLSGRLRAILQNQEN
# Outline: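 Yellow fluorescence (Ex 488, Em 500-530) of Vif-coexpressing HeLa A3G-eYFP cells, scanned by Acumen cytometer, reports blocked A3G degradation. Cells plated at 700/well overnight at 37 deg C before compound addition, then a further overnight compound incubation at 37 deg C.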
# [17] = biological target: Peroxisome proliferator-activated receptor delta (Homo sapiens) (UniProt Q03181); assay: qHTS assay for small molecule agonists of peroxisome proliferator-activated receptor delta signaling (AID 588534; calls by dose curve;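 also: 0% = DMSO basal wells and 100% = positive control agonist at 10 µM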)
# Peroxisome proliferator-activated receptor delta (Homo sapiens), sequence (Q03181 whole entry, looked up): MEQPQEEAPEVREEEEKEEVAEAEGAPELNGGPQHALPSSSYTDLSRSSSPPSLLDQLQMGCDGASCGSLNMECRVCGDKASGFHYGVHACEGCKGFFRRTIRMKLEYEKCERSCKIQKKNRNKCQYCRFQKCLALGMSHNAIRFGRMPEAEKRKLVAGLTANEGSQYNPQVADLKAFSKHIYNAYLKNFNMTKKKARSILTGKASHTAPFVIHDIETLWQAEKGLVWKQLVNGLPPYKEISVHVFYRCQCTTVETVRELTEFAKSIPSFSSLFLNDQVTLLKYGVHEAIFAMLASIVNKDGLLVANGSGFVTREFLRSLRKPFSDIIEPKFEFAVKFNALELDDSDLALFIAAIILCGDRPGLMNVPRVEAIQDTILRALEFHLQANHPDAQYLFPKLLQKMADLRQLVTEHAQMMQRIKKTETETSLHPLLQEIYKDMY
# Outline: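 Agonist-mode qHTS; reporter cells, 5 hrs 37 C pre-incubation; compound titration, 18 hrs 37 C; CCF4 dye, 2 hrs RT; fluorescence read. EC50/efficacy via Hill fit.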
# [18] = qHTS assay for small molecule agonists of the antioxidant response element (ARE) signaling pathway (AID 651741; active = well fitted activation curve with a large enough effect in the signal ratio; the % refers to the signal ratio; also: potency is read from the fitted curve at half-maximal effect; as to activation: % of control where 0% means no effect)
# Outline: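 Beta-lactamase reporter under ARE control in HepG2 cells, 2,000 per well, was induced by 16 h compound treatment at 37 C. Read-out was fluorescence from LiveBLAzer B/G FRET substrate after 2 h at room temperature.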
# [19] = qHTS assay for small molecule activators of the nuclear factor-kappa B (NF-kB) signaling pathway (AID 651749; active = well fitted activation curve with a large enough effect in the signal ratio; the % refers to the signal ratio; also: series mostly up to about 77 µM; % of control where 0% means no effect); settings: NF-kB-bla ME-180 cells, beta-lactamase FRET ratio, 16 h; activation: stronger effect = higher value
# Outline: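 Activation measured after 16 hr compound treatment at 37C, 5% CO2, of 2,000 ME-180 cells/well stably expressing an NF-kB response element–driven beta-lactamase reporter, via FRET-disruption fluorescence.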
Structure (SMILES),outcome [1],max response [2],max response [3],max response [4],activation [5],activation [6],max response [7],outcome [8],max response [9],max response [10],Potency [11],max response [12],max response [13],outcome [14],activity change % (negative = inhibition) [15],outcome [16],outcome [17],Potency [18],activation [19]
CCC(=O)Nc1ccc(Cl)c(Cl)c1,inactive,4.16%,-13.9%,-5.6% (inactive),4.6% (inactive),4.76% (inactive),-0.456% (inactive),inactive,-7.64% (inactive),1.17% (inactive),inactive,6.65% (inactive),–,–,–,–,–,–,–
O=C(O)COc1cc(Cl)c(Cl)cc1Cl,inactive,28.5%,20.3%,-33.7% (inactive),–,0.686% (inactive),-1.8% (inactive),inactive,-9.62% (inactive),-0.339% (inactive),inactive,-2.98% (inactive),15.2%,inactive,7.44% (inactive),–,–,–,–
C[C@]12CCC3C(CC[C@H]4C[C@@H](O)CC[C@]34C)[C@@H]1CCC2=O (stereo partly specified),–,–,–,–,–,–,–,–,–,–,–,–,–,–,–,inactive,–,–,–
CC(C)OC(=O)Nc1cccc(Cl)c1,inactive,-7.86%,-4.63%,4.34% (inactive),1.93% (inactive),–,-1.91% (inactive),–,-10.2% (inactive),-6.02% (inactive),inactive,–,2.77%,inactive,12.8% (inactive),–,inactive,inactive,0.165% (inactive)
CCc1cccc(C)c1N(C(=O)CCl)C(C)COC (stereo unspecified),inactive,–,0.387%,-18.8% (inactive),-2.17% (inactive),-0.315% (inactive),-0.424% (inactive),–,-0.37% (inactive),-14.8% (inactive),inactive,14% (inactive),–,inactive,–,–,–,24.3 µM (active),-1.58% (inactive)
CNC(=O)Oc1ccccc1OC(C)C,inactive,-0.248%,-6.53%,-31.5% (inactive),–,-1.13% (inactive),0.062% (inactive),inactive,-4.9% (inactive),-6.22% (inactive),inactive,-0.132% (inactive),17.8%,inactive,16.1% (inactive),–,inactive,inactive,-2.6% (inactive)
CCCCSP(=O)(SCCCC)SCCCC,inactive,–,–,–,-2.51% (inactive),-2.91% (inactive),3.39% (inactive),inactive,12.3% (inactive),-3.57% (inactive),–,–,-5.76%,inactive,-17.4% (inactive),–,inactive,–,–
CC[C@@H]1CN2CC[C@@H]1C[C@H]2[C@H](O)c1ccnc2ccc(OC)cc12,–,–,–,–,–,–,–,–,–,–,–,–,–,–,–,inactive,–,–,–
CNC(=O)CSP(=S)(OC)OC,inactive,1.61%,1.7%,-6.5% (inactive),–,0.301% (inactive) and 4.06% (inactive),-2.63% (inactive) and -0.399% (inactive),inactive,-1.41% (inactive) and -0.459% (inactive),-6.64% (inactive) and -7.96% (inactive),inactive,-3.03% (inactive) and -0.565% (inactive),27.9%,inactive,-15.4% (inactive) and 6.49% (inactive),–,inactive,inactive,–
N#Cc1c(Cl)cccc1Cl,–,-4.43%,-15.4%,2.12% (inactive),-3.69% (inactive),-0.167% (inactive),0.511% (inactive),inactive,0.251% (inactive),0.0704% (inactive),inactive,2.13% (inactive),41.3%,–,-4.17% (inactive),–,inactive,inactive,-0.285% (inactive)
